Assay results published in ChEMBL document CHEMBL1157539, “Thousands of chemical starting points for antimalarial lead identification” (Nature, 2010).

Columns and labels:
Assay type in all cases: functional
Plasmodium falciparum [1] = test: GSK_TCMDC: Inhibition of Plasmodium falciparum 3D7 in whole red blood cells, using parasite LDH activity as an index of growth. Test compounds present at 2uM
Plasmodium falciparum [2] = test: GSK_TCMDC: Inhibition of Plasmodium falciparum Dd2 in whole red blood cells, using parasite LDH activity as an index of growth. Test compounds present at 2uM
HepG2 = test: GSK_TCMDC: Percent inhibition of human HepG2 cell line. Test compounds present at 10uM.

CC(C)c1cn2c3c(cc(C(=O)N[C@@H](Cc4ccccc4)[C@H](O)CNC4CCOCC4)cc13)N(C)S(=O)(=O)CC2.O=CO
Inhibition (Plasmodium falciparum [1]): 98% | Inhibition (Plasmodium falciparum [2]): 99% | Inhibition (HepG2): 9%

Cc1nc2nc(N)nc(N)c2c(C)c1Cc1cccc(C#N)c1.Cl
Inhibition (Plasmodium falciparum [1]): 97% | Inhibition (Plasmodium falciparum [2]): 1% | Inhibition (HepG2): 64%

O=C(CCCCCNC(=O)c1ccc(O)c(-c2ccc(Cl)c(Cl)c2)c1)NCCN1CCCCC1
Inhibition (Plasmodium falciparum [1]): 93% | Inhibition (Plasmodium falciparum [2]): 1% | Inhibition (HepG2): 0%

O=C1c2ccccc2-n2c1nc1ccccc1c2=O [TRYPTANTHRIN]
Inhibition (Plasmodium falciparum [1]): 93% | Inhibition (Plasmodium falciparum [2]): 80% | Inhibition (HepG2): 9%

COc1ccc(NC(=O)[C@H](CC(C)C)Nc2cc(C)nc(NCCc3ccccc3)n2)cc1.O=C(O)C(F)(F)F
Inhibition (Plasmodium falciparum [1]): 100% | Inhibition (Plasmodium falciparum [2]): 74% | Inhibition (HepG2): 13%

CCCCc1ccc(C(=O)Nc2ccc3nc(N4CCN(C)CC4)cc(C)c3c2)cc1
Inhibition (Plasmodium falciparum [1]): 90% | Inhibition (Plasmodium falciparum [2]): 21% | Inhibition (HepG2): 44%

Cc1nc(N)nc(N)c1-c1cc(Cl)c(N)c(Cl)c1
Inhibition (Plasmodium falciparum [1]): 94% | Inhibition (Plasmodium falciparum [2]): 2% | Inhibition (HepG2): 62%

COc1ccc2[nH]c(C)cc(=NN=Cc3ccncc3)c2c1
Inhibition (Plasmodium falciparum [1]): 100% | Inhibition (Plasmodium falciparum [2]): 68% | Inhibition (HepG2): 6%

C[C@@H]([C@@H](CCCc1ccc(Cl)cc1)C(=O)N[C@H](C(=O)Nc1cccnc1)C(C)(C)C)N(O)C=O
Inhibition (Plasmodium falciparum [1]): 100% | Inhibition (Plasmodium falciparum [2]): 99% | Inhibition (HepG2): 7%

O=C(/C=C/c1ccc(Cl)c(Cl)c1)NCCCCCN1CCC(NC(=O)Nc2cccc(Cl)c2)CC1
Inhibition (Plasmodium falciparum [1]): 100% | Inhibition (Plasmodium falciparum [2]): 13% | Inhibition (HepG2): 52%

Cn1nc2ccc3ccccc3c2nc1=N.I
Inhibition (Plasmodium falciparum [1]): 91% | Inhibition (Plasmodium falciparum [2]): 85% | Inhibition (HepG2): 100%

CCCCN(CCCC)CCCCCCNc1c2ccccc2nc2ccccc12.Cl
Inhibition (Plasmodium falciparum [1]): 95% | Inhibition (Plasmodium falciparum [2]): 87% | Inhibition (HepG2): 49%

CC(C)N1CCC(N(Cc2ccc(-c3ccc(C(F)(F)F)cc3)cc2)C(=O)Cn2c(CCc3cccc(F)c3F)cc(=O)c3cn(C)nc32)CC1.O=C(O)C(O)C(O)C(=O)O
Inhibition (Plasmodium falciparum [1]): 89% | Inhibition (Plasmodium falciparum [2]): 78% | Inhibition (HepG2): 100%

Cl.N#Cc1cccc(NC(=O)Nc2ccc3c(c2)CCN(C2CCC2)CC3)c1
Inhibition (Plasmodium falciparum [1]): 91% | Inhibition (Plasmodium falciparum [2]): 26% | Inhibition (HepG2): 22%

COC(=O)c1cccc(CNCc2cccc(-c3ccc(-c4nc5cc(C(F)(F)F)ccc5[nH]4)cc3)c2)c1.O=C(O)C(F)(F)F
Inhibition (Plasmodium falciparum [1]): 100% | Inhibition (Plasmodium falciparum [2]): 83% | Inhibition (HepG2): 13%

COc1ccc2ncc(C#N)c(CCN3CCC(NCc4ccc5c(c4)OCCO5)CC3)c2c1.Cl
Inhibition (Plasmodium falciparum [1]): 96% | Inhibition (Plasmodium falciparum [2]): 31% | Inhibition (HepG2): 12%

CCCN1CCC(NCc2cn(C)nc2-c2ccc(Oc3ccccc3)cc2)CC1
Inhibition (Plasmodium falciparum [1]): 88% | Inhibition (Plasmodium falciparum [2]): 44% | Inhibition (HepG2): 34%

CCCCN1Cc2c(n(CC(=O)Nc3ccccc3)c3cc(-c4ccccc4)nn3c2=O)C1=O
Inhibition (Plasmodium falciparum [1]): 92% | Inhibition (Plasmodium falciparum [2]): 60% | Inhibition (HepG2): 1%

CN(C)CCCNc1c2ccccc2nc2ccccc12
Inhibition (Plasmodium falciparum [1]): 91% | Inhibition (Plasmodium falciparum [2]): 4% | Inhibition (HepG2): 31%

NC(=O)c1cc2nc(NC3CCC3)nc(Nc3cccc4[nH]ncc34)c2[nH]1.O=CO
Inhibition (Plasmodium falciparum [1]): 100% | Inhibition (Plasmodium falciparum [2]): 62% | Inhibition (HepG2): 9%

Cc1ccc(C2CCN(CCCCNC(=O)c3ccc(NC(=O)c4ccc(Cl)cc4)cc3)CC2)c(OCC2CC2)c1.Cl
Inhibition (Plasmodium falciparum [1]): 100% | Inhibition (Plasmodium falciparum [2]): 95% | Inhibition (HepG2): 63%

CC(C)(C)c1ccc(O)c(CNC2CCCCC2)c1.Cl
Inhibition (Plasmodium falciparum [1]): 100% | Inhibition (Plasmodium falciparum [2]): 98% | Inhibition (HepG2): 5%

Cc1ccc2[nH]c(/C=C/c3cccc4cc[nH]c34)nc2c1
Inhibition (Plasmodium falciparum [1]): 100% | Inhibition (Plasmodium falciparum [2]): 92% | Inhibition (HepG2): 9%

CCN(CC)CCN(Cc1ccc(-c2ccc(C(F)(F)F)cc2)cc1)C(=O)Cn1cc(Cc2cnn(C)c2)c(=O)n2nc(-c3ccccc3)cc12.O=C(O)C(O)C(O)C(=O)O
Inhibition (Plasmodium falciparum [1]): 100% | Inhibition (Plasmodium falciparum [2]): 74% | Inhibition (HepG2): 18%

COc1ccc2nc(-c3ccc(C(=O)NCCCN4CCN(c5cc(Cl)ccc5OC)CC4)cc3)[nH]c2c1
Inhibition (Plasmodium falciparum [1]): 97% | Inhibition (Plasmodium falciparum [2]): 53% | Inhibition (HepG2): 0%

CNC(=O)c1cnc(Nc2ccc(OCC(O)CN(C)C)cc2)nc1Nc1cccc(OC(C)C)c1.O=C(O)C(F)(F)F (centres undefined)
Inhibition (Plasmodium falciparum [1]): 100% | Inhibition (Plasmodium falciparum [2]): 100% | Inhibition (HepG2): 21%

CCCCn1c(N)c(N(Cc2ccco2)C(=O)C=Cc2cc(OC)c3c(c2)OCCO3)c(O)nc1=O
Inhibition (Plasmodium falciparum [1]): 85% | Inhibition (Plasmodium falciparum [2]): 94% | Inhibition (HepG2): 4%

CCCCCNc1nc2nc(N)nc(N)c2nc1-c1ccccc1.Cl
Inhibition (Plasmodium falciparum [1]): 91% | Inhibition (Plasmodium falciparum [2]): 0% | Inhibition (HepG2): 9%
